Compound activity deposited in PubChem by several laboratories.
PostGolgi yeast – phenotypic screen on post-Golgi transport, primary screen; actives 0.9% (n = 98,000); post-Golgi transport phenotypic cell assay; inhibition, % at 10 µM; AID 739, 2007;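 note: yeast cells grown in 1536-well plates; yeast grown about 18 h at 30C before absorbance read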
CYP2C19 inhib – blockers of cytochrome P450 2C19 activity – biochemical, luminescence, ADME assay, primary screen; actives 21% (n = 96,000); inhibition, % at 5 µM; AID 778, 2007; P33261; CYP2C19 Supersomes, luciferin-H EGE luminescence, 30 min;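 active = CYP2C19 inhibition above a set limit at 5 µM in the primary screen, cut at about 50% in these data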;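 note: plate controls were negative control wells for no effect and 2.5 mM tranylcypromine positive control for full effect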
PostGolgi ctrl – growth inhibition of yeast control strain, primary screen, counter-screen for post-Golgi transport modulator project; efflux-deficient yeast background strain, growth absorbance A615, 16 h; inhibition, % at 10 µM; actives 5% (n = 98,000); AID 738, 2007
CYP2C9 inhib – blockers of cytochrome P450 2C9 activity – biochemical, luminescence, ADME assay, primary screen; P11712; CYP2C9 Supersomes, luciferin-H conversion; inhibition, % at 5 µM; actives 20% (n = 96,000); AID 777, 2007;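 active = blocking of liver enzyme CYP2C9 beyond about 50% at 5 µM, limit read from the data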
Target sequence (P11712 whole entry, looked up): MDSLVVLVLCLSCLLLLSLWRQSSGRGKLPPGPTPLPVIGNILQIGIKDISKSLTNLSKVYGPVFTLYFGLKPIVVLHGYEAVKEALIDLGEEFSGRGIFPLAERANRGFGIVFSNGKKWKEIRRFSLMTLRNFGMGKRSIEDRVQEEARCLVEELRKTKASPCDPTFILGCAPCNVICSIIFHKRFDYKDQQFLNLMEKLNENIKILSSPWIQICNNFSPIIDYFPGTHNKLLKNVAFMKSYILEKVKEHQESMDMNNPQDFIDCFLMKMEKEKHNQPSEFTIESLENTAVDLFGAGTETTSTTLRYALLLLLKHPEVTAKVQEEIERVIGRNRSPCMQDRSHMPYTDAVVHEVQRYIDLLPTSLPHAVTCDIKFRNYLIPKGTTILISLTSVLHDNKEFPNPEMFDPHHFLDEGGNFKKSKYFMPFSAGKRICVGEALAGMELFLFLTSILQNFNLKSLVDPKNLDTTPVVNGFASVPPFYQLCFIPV
CYP2C9 act – human CYP2C9 activators, primary screen, biochemical, luminescence. actives 1.4% (n = 96,000). activation factor at 5 µM. Cytochrome P450 2C9 (Homo sapiens), P11712. recombinant CYP2C9, luciferin-H conversion; stronger effect = higher value; factor 1 = untreated enzyme, 0 = blocked;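 active = activation factor of 2 or more for CYP2C9 at a 5 µM dose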;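 note: 0 = sulfaphenazole-blocked wells and 1 = vehicle-only wells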
CYP2C19 act – human CYP2C19 activators, primary screen, biochemical, luminescence; Cytochrome P450 2C19 (Homo sapiens), P33261; recombinant CYP2C19, luciferin-H EGE luminescence; stronger effect = higher value; 0 = fully inhibited enzyme, 1 = untreated enzyme; activation factor at 5 µM; 96,000 tested, under 10 active;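 active = activation factor of at least 2 at 5 µM in the primary screen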;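 note: 0 = wells with 2.5 mM tranylcypromine and 1 = vehicle-only wells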
* marks the source's active call; other numbers are inactive results; · = not tested or not shown; ! = a repeat was not active. Not all results are given here. Cut-off read from the data, not from the text of the source, unless noted: active = inhibition above about 30%; inactive = the rest.

SMILES	PostGolgi yeast	CYP2C19 inhib	PostGolgi ctrl	CYP2C9 inhib	CYP2C9 act	CYP2C19 act
CCOCCCNS(=O)(=O)c1ccc(NC(=O)c2ccccc2)cc1	2	-7	3	2	1	1.1
O=S(=O)(NC1CCc2ccccc21)c1ccc(S(=O)(=O)N2CCCC2)cc1 (centres undefined)	7	-16	18	-6	1.1	1.2
CCC1(c2ccc(F)cc2)NC(=O)N(CC(=O)c2ccc[nH]2)C1=O (centres undefined)	-4	1	2	-8	1.1	1
CCOC(=O)c1nnn(-c2nonc2N)c1CNc1ccccc1	-6	7	26	53*	0.5	0.9
CN1CCN(C(=O)CN(c2cccc(Cl)c2)S(=O)(=O)c2ccccc2)CC1	5	7	1	31	0.7	0.9
Nc1ccc(C(=O)OCc2nc3ccccc3[nH]2)cc1	16	81*	5	9	0.9	0.2
Cc1nc2cccc(C)n2c(=O)c1Cl	-8	1	4	-14	1.1	1
COC(=O)c1cccc(NS(=O)(=O)c2ccc(OC)c(OC)c2)c1C	-2	19	3	43	0.6	0.8
COC(=O)c1nnn(-c2ccccc2)c1N	8	·	4	·	·	·
O=C(N1CCOCC1)C1(c2ccc(Cl)cc2)CCCC1	6	88*	9	-4	1	0.1
CCC1(C(=O)OC)NC(c2ccccc2OC)C2C(=O)N(C)C(=O)C21 (centres undefined)	-4	-22	3	-23	1.2	1.2
Cc1cc(C)n2c(Nc3ccc4c(c3)OCCO4)c(-c3ccco3)nc2n1	-5	31	9	62*	0.4	0.7
Cc1ccccc1NC(=O)c1cc(S(=O)(=O)c2ccccc2)ccc1Cl	8	6	25	1	1	0.9
Cc1c(C(=O)NCCSCc2c(Cl)cccc2Cl)cccc1[N+](=O)[O-]	5	13	9	-7	1.1	0.9
CC(C)CNC(=O)c1ccc(COc2ccc(Cl)cc2Cl)o1	-9	40	32*	76*	0.2	0.6
Nc1nnc(CC(=O)N/N=C/c2cccc(OCCOc3ccccc3)c2)s1	-12	-8	-4	0	1	1.1
CC1(C)CC2CC(C)(CN2C(=O)COC(=O)c2ccc(Cl)c(N)c2)C1 (centres undefined)	-1	47	17	4	1	0.5
COc1ccc(C2C(C(=O)N3CCOCC3)CCC(=O)N2c2cc(OC)c(OC)c(OC)c2)cc1 (centres undefined)	3	·	2	·	·	·
COc1ccc(C(=O)Nc2ncc3c(n2)CC(c2ccco2)CC3=O)cc1 (centres undefined)	-3	6	7	12	0.9	0.9
O=C(COC(=O)c1cccnc1Cl)c1cccc(Cl)c1	-3	56*	2	2	1	0.4
O=C(Cc1cccc2ccccc12)N/N=C/c1ccc(F)cc1	-9	17	-7	14	0.9	0.8
N#C/C(=N\O)c1nc(-c2ccccc2)cs1	4	33	-4	62*!	0.4	0.7
CCCCCCn1c(SCC(C)C)nc2c1c(=O)[nH]c(=O)n2C	-6	35	24	57*	0.4	0.6
CC(C)CNS(=O)(=O)c1ccc(C(=O)Nc2ccc3c(c2)OCCO3)cc1	-4	-11	9	10	0.9	1.1
COc1ccc(NC(=O)c2ccco2)c(OC)c1	8	11	4	-2	1	0.9
SMILES	PostGolgi yeast	CYP2C19 inhib	PostGolgi ctrl	CYP2C9 inhib	CYP2C9 act	CYP2C19 act
Cc1cc(C)c(C)c(OCC(=O)N2CCCCCC2)c1	1	30	11	-39	1.4	0.7
COc1ccc(S(=O)(=O)Nc2ccccc2C(=O)NC(C)C)cc1OC	5	81*	8	-54	1.5	0.2
Nc1cccc2c1C(=O)N(C(=O)c1cccc(S(=O)(=O)N3CCCC3)c1)C2=O	5	4	1	2	1	1
COc1ccccc1-c1nnc(SCC(=O)c2ccc(C3CCCCC3)cc2)n1Cc1ccco1	4	80*	7	86*	0.1	0.2
O=C(Nc1ccccc1)N1CCN(Cc2ccc3c(c2)OCO3)CC1	2	4	3	-12	1.1	1
CC(=O)Nc1ccccc1C(=O)N1CC(C)OC(C)C1 (centres undefined)	-5	-9	14	3	1	1.1
CCC(c1c(C)[nH]oc1=O)c1c(C)[nH]oc1=O	3	0	15	10	0.9	1
COc1ccc(CCNC(=O)CCn2c(SCC#N)nc3ccccc3c2=O)cc1OC	-5	42	0	60*	0.4	0.6
O=C(Cc1ccccc1)Nc1cccc(-c2nnc(-c3ccco3)o2)c1	2	84*	4	79*	0.2	0.2
O=C(CN1C(=O)C2C3C=CC(C3)C2C1=O)N1CC=C(c2ccccc2)CC1 (centres undefined)	-2	-16	31*	-16	1.2	1.2
O=C(CSc1nnc(-c2ccccc2)c(-c2ccccc2)n1)N1CCOCC1	-1	19	8	25	0.7	0.8
Cc1ccc(N(C(=O)c2ccc(Br)o2)C2C=CS(=O)(=O)C2)cc1 (centres undefined)	-10	35	9	8	0.9	0.7
CCN(CC)c1nc(=S)nc(NC(C)(C)C)[nH]1	-7	-2	-1	5	0.9	1
O=C(c1ccco1)N1CCN(C(=O)c2cc(-c3ccccn3)nc3ccc(Cl)cc23)CC1	12	53*	14	88*	0.1	0.5
O=C(O)CC(c1cccc(Cl)c1)n1cccc1 (centres undefined)	18	1	11	39	0.6	1
CCn1ncc(C2=NOC(C(=O)Nc3cc(OC)c(Cl)cc3OC)C2)c1C (centres undefined)	2	30	1	-20	1.2	0.7
O=C(CSc1nc2nc(-c3cccs3)cc(C(F)(F)F)c2c(=O)[nH]1)NCc1ccco1	11	6	-1	72*	0.3	0.9
Cc1ccc2c(c1)c1c(n2CC(O)Cn2c(C)nc3ccccc32)CCCC1 (centres undefined)	-4	14	13	77*	0.2	0.9
COc1ccc2c(C)nc(Nc3nc(C)c(C)c(=O)[nH]3)nc2c1	-7	5	66*	11	0.9	0.9
CC(C)OC(=O)c1c(F)c(F)c(N2CCOCC2)c(F)c1F	0	51*	16	-2	1	0.5
COC(=O)C1=C(N)n2c(s/c(=C\c3cccnc3)c2=O)=C(C(=O)OC)C1c1cccnc1 (centres undefined)	-14	70*	10	50	0.5	0.3
